Each compound was assayed on CDK2. Details: concentration: 1 μM, replicates: in singlicate; n = 1.
For COc1cccc(C(=O)Nc2cccc(Oc3ccc4nc(NC(=O)C5CC5)cn4n3)c2)c1, the “%Inh” value was 0%.
Cl.Cl.NCC(NC(=O)c1cc(-c2ccccc2)c(-c2ccnc3[nH]ccc23)s1)c1ccccc1 (stereo not shown) [GSK1321561] was tested, and the “%Inh” value was 0%.
With CC(=O)Nc1nc2cnc(Nc3cc(NC(=O)c4cccc(C5(C#N)CC5)c4Cl)ccc3C)nc2s1 the “%Inh” value was 0%.
For COc1cccc(NC(=O)NC2CCN(c3ccnc(Nc4cc(OC)c(OC)c(OC)c4)n3)C2)c1 (stereo not shown) [GSK1379763], the “%Inh” value was 0%.
COc1cc2c(cc1OCCN1CCNCC1)ncc1c3ccc(C#N)cc3[nH]c21 was tested, and the “%Inh” value was 0%.
With CSc1cccc2c(-c3ccncn3)c(-c3ccc(F)cc3)nn12 [GW514786] the “%Inh” value was 11%.
With Cn1cc(-c2ccc3c(c2)CCN3C(=O)Cc2cccc(Cl)c2)c2c(N)ncnc21 [GSK2606590] the “%Inh” value was 0%.
With CCS(=O)(=O)c1ccc(OC)c(Nc2nccc(-c3c(-c4cccc(NC(=O)c5c(F)cccc5F)c4)nn4ncccc34)n2)c1 [GSK326180] the “%Inh” value was 0%.
For CCn1c(-c2nonc2N)nc2c(C#CC(C)(C)O)ncc(OCCCCN)c21.O=C(O)C(F)(F)F.O=C(O)C(F)(F)F [GSK507274], the “%Inh” value was 3%.
In the case of O=C(Nc1cccc(-c2nn3ccccc3c2-c2ccnc(Nc3cccc(C(F)(F)F)c3)n2)c1)c1c(F)cccc1F [GSK292658], the “%Inh” value is reported as 0%.
CN(c1ccc(NC(=O)Nc2cc(C(F)(F)F)ccc2F)cc1)c1ccnc(Nc2ccc(S(N)(=O)=O)cc2)n1 [GW809893] was tested, and the “%Inh” value was 99.7%.
In the case of COc1cc(Nc2ncc3c(C)nc(-c4cc5ccccc5[nH]4)n3n2)cc(OC)c1OC [GW869516], the “%Inh” value is reported as 0%.
For Cc1ccc(C)c(NC(=O)NC2CCN(c3ccnc(Nc4ccc(F)cc4)n3)C2)c1 (stereo not shown) [GSK1379720], the “%Inh” value was 0%.
With c1ccc(Oc2ccc(Nc3ccnc4cc(-c5ccc(CNCCN6CCOCC6)o5)ccc34)cc2)nc1 [GW567145] the “%Inh” value was 0%.
For COc1cc(Nc2nccc(-c3c(-c4cccc(NC(=O)c5c(F)cccc5F)c4)nn4ncccc34)n2)cc(OC)c1OC [GSK327238], the “%Inh” value was 0%.
In the case of COc1cc(Nc2nccc(N3CCC(NC(=O)Nc4cccc(C(C)=O)c4)C3)n2)cc(OC)c1OC (stereo not shown) [GSK1379753], the “%Inh” value is reported as 0%.
With Cl.Cl.NCC(NCc1ccc(-c2ccnc3[nH]ccc23)s1)c1ccccc1 (stereo not shown) [GSK1321565] the “%Inh” value was 0%.
Oc1cc(Nc2ccnc3cc(I)ccc23)ccc1F [GW552771] was tested, and the “%Inh” value was 0%.
Cc1ccc(C(=O)Nc2ccc(Nc3ccnc4cc(-c5nccs5)ccc34)cc2O)cc1.Cl [GW494702] was tested, and the “%Inh” value was 94.4%.
In the case of C[C@@H]1CC[C@@H](C(=O)Nc2ccccc2)CN1c1cc(-c2ccc3c(N)n[nH]c3c2)nc(N)n1 [GSK2286062], the “%Inh” value is reported as 20%.
With Nc1ncc(-c2cccnc2)c2scc(-c3ccc4c(c3)CCN4C(=O)Cc3ccccc3)c12 [GSK683281] the “%Inh” value was 0%.
In the case of Cl.c1ccc(-c2ccc3c(Nc4ccc5[nH]ccc5c4)ccnc3c2)nc1 [GW440138], the “%Inh” value is reported as 0%.
For CCn1c(-c2nonc2N)nc2c(C#CC(C)(C)O)nc(OC[C@H](N)c3ccccc3)cc21 [GSK943949], the “%Inh” value was 0%.
For Cn1cc(-c2ccc3c(c2)CCN3C(=O)Cc2cccc(F)c2)c2c(N)ncnc21 [GSK2603358], the “%Inh” value was 0%.
O=C(Nc1cccc(-c2nn3ncccc3c2-c2ccnc(Nc3ccccc3)n2)c1)c1c(F)cccc1F [GSK198271] was tested, and the “%Inh” value was 0%.
With COc1cc(Nc2nccc(-c3c(-c4cccc(NC(=O)c5c(F)cccc5F)c4)nn4ccccc34)n2)cc(OC)c1OC [GSK323521] the “%Inh” value was 20%.
In the case of FC(F)(F)c1ccc(/C=C/c2cncnc2Nc2ccc3[nH]c(Cc4ccccc4)nc3c2)cc1 [GW709199], the “%Inh” value is reported as 0%.
With CC(C)(C)c1ccc2nccc(Nc3cccc(O)c3)c2c1 [GW856795] the “%Inh” value was 0%.
In the case of CCc1ccc(-c2ccc3c(c2)-c2c(cnn2C)S(=O)(=O)N3C)cc1, the “%Inh” value is reported as 0%.
For COc1cccc(C2=C(Nc3ccc(Cl)c(C(=O)O)c3)C(=O)NC2=O)c1 [SB-390769], the “%Inh” value was 9%.
In the case of NCCCC(NC(=O)c1cc(Br)c(-c2ccnc3[nH]ccc23)s1)c1ccccc1.O=C(O)C(F)(F)F.O=C(O)C(F)(F)F (stereo not shown) [GSK1287544], the “%Inh” value is reported as 0%.
COC(=O)Nc1nc2ccc(Oc3ccc(NC(=O)Nc4cc(C(F)(F)F)ccc4F)cc3)cc2n1C.Cl [GW692089] was tested, and the “%Inh” value was 0%.
For CC(C)c1nc(-c2cccc(NS(=O)(=O)c3c(F)cccc3F)c2F)c(-c2ccnc(Nc3ccc(N4CCOCC4)nc3)n2)s1 [GSK2008607], the “%Inh” value was 99.4%.
In the case of COCCOCCOc1cc2ncc3c4ccc(C#N)cc4[nH]c3c2cc1OC, the “%Inh” value is reported as 12%.
For Fc1ccc(-c2ncn(C3CCNCC3)c2-c2ccnc(Oc3ccc(-c4ccccc4)cc3)n2)cc1 [SB-245391], the “%Inh” value was 19%.
c1ccc(-c2cnc3nccnn23)cc1 [AH20685] was tested, and the “%Inh” value was 0%.
COc1cccc(-c2ccc3c(NC(=O)C4CC4)n[nH]c3n2)c1 [SB-710903] was tested, and the “%Inh” value was 33%.
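Further: KINOMEscan kinase panel screen.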
